This passage reports log2 fold change results from the supplement of paper PMC10849652.

Targets with a hit are over-represented here; the source holds about 8,800 in all. About 0.5% of all pairs of compound and target were hits.

Sequence of UniProt P49916 (P49916 whole entry, looked up): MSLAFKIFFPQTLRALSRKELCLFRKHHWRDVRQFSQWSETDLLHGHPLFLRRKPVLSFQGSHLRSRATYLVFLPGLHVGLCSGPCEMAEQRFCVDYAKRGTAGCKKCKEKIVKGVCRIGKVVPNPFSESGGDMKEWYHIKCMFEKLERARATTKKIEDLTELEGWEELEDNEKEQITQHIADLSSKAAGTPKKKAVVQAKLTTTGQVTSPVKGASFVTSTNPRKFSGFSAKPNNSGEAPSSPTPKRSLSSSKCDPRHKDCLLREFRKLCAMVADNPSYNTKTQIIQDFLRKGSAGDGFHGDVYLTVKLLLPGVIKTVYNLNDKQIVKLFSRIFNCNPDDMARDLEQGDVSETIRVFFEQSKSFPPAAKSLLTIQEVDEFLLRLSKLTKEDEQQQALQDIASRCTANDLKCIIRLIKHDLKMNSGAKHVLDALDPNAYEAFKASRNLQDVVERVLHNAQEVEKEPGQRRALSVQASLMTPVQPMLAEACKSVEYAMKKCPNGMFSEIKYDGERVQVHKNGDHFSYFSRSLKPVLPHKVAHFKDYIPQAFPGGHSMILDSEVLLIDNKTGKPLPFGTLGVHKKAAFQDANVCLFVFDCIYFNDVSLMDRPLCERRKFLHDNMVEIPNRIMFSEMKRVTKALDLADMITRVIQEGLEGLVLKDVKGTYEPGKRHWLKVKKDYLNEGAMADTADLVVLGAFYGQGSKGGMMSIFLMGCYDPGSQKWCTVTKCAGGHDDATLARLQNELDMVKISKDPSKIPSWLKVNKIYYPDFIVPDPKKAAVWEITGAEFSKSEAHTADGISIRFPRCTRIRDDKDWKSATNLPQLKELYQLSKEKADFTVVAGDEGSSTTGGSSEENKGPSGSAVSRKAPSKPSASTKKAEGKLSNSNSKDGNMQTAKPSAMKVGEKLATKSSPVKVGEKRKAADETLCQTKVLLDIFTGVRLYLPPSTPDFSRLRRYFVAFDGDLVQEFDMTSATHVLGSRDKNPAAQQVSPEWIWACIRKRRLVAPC
Sequence of UniProt Q9UBB5 (Q9UBB5 whole entry, looked up): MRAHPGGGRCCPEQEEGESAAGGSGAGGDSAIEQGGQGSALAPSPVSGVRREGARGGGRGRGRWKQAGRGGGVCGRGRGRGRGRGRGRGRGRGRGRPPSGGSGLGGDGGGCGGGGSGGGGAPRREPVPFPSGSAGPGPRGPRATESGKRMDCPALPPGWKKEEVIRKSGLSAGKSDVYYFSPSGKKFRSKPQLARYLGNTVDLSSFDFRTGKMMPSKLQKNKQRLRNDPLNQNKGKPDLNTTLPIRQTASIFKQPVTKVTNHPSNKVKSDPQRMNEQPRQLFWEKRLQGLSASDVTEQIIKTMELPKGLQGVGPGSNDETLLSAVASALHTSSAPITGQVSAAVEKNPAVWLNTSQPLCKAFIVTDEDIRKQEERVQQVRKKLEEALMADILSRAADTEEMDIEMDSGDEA
Sequence of UniProt Q9NZL9 (Q9NZL9 whole entry, looked up): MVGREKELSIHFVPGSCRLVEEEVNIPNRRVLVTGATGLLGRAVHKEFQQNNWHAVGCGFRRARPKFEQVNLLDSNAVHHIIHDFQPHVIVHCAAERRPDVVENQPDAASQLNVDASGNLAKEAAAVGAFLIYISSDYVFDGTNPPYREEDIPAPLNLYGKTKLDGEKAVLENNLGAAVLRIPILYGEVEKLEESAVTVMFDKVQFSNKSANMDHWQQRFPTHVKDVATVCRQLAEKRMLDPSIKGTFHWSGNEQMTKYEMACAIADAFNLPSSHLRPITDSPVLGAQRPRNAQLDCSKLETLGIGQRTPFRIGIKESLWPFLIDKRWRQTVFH
Sequence of UniProt Q9BVC4 (Q9BVC4 whole entry, looked up): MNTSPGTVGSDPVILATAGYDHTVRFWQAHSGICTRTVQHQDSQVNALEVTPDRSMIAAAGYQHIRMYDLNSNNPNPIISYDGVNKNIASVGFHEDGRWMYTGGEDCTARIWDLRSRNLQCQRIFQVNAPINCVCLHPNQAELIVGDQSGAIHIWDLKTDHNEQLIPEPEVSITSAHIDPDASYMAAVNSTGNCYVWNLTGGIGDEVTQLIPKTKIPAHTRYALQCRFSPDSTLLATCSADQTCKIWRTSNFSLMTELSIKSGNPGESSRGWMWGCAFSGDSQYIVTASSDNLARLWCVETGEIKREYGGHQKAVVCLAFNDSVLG
Sequence of UniProt Q9BTE3 (Q9BTE3 whole entry, looked up): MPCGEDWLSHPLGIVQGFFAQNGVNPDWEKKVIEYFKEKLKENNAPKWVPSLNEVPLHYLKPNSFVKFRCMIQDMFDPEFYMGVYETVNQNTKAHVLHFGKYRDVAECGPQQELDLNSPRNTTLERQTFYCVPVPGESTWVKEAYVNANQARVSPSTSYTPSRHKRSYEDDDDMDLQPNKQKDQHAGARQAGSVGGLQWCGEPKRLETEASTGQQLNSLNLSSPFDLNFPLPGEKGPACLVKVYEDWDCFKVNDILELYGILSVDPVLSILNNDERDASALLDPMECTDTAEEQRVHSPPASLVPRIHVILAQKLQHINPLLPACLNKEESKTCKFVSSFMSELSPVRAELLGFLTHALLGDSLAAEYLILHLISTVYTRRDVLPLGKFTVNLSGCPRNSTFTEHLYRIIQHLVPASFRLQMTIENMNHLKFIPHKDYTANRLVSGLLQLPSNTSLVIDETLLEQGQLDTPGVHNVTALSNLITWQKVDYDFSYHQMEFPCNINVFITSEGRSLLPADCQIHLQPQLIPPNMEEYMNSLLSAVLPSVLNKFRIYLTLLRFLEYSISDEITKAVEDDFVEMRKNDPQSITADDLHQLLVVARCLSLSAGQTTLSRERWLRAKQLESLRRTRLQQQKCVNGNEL
Sequence of UniProt Q9H089 (Q9H089 whole entry, looked up): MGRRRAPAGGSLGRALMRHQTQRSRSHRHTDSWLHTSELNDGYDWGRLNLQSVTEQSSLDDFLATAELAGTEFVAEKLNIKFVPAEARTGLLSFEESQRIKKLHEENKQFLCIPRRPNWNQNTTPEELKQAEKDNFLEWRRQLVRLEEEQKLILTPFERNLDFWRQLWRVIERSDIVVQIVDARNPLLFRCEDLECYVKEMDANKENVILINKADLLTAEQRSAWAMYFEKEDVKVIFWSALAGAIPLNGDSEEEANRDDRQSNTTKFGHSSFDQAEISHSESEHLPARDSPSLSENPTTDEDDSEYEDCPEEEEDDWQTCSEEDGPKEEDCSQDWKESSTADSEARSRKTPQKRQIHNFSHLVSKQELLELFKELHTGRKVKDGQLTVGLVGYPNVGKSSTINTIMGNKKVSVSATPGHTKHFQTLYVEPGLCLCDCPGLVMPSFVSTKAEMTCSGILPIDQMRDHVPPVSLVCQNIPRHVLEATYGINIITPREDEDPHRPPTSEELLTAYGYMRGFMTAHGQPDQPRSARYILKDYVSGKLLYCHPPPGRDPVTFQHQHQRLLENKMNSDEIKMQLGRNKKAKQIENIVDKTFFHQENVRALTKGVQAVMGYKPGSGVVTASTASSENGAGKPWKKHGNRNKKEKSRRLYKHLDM
Sequence of UniProt Q16644 (Q16644 whole entry, looked up): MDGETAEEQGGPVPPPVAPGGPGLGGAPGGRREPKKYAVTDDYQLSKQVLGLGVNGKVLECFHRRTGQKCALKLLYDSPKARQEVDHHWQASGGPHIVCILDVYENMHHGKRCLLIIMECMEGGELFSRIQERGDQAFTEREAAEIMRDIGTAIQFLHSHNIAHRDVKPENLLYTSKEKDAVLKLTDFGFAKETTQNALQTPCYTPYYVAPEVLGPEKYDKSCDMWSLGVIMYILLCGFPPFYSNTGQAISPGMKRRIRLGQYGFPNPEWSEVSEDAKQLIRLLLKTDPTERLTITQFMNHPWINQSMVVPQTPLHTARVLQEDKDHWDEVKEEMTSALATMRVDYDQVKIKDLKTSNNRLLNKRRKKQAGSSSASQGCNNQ
Sequence of UniProt P10620 (P10620 whole entry, looked up): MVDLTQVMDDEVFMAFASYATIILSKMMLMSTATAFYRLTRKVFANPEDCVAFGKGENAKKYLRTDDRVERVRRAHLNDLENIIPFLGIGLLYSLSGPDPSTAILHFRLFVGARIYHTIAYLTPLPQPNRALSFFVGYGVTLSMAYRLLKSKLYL
Sequence of UniProt Q00013 (Q00013 whole entry, looked up): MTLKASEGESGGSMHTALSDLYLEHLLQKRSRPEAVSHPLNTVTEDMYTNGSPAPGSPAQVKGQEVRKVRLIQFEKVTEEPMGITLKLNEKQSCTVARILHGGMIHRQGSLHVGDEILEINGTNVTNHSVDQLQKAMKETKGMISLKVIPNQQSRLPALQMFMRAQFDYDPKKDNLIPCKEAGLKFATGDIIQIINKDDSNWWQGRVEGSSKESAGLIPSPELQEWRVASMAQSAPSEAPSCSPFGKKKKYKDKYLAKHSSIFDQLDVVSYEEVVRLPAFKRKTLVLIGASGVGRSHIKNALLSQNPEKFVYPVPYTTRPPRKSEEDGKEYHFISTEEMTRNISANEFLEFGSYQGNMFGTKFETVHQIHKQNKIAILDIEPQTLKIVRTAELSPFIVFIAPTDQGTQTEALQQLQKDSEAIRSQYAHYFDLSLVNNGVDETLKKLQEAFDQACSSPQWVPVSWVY
Sequence of UniProt Q9UBU8 (Q9UBU8 whole entry, looked up): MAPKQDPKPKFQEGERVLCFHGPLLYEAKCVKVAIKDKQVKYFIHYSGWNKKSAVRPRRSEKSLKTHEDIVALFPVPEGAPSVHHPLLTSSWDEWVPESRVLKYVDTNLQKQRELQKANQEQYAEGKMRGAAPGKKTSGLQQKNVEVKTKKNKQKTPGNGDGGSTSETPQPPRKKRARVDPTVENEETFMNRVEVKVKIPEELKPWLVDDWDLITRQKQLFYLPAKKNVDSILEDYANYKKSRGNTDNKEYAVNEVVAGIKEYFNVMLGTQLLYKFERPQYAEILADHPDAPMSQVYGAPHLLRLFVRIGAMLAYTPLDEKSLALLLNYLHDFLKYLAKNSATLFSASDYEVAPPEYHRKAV
Sequence of UniProt O95777 (O95777 whole entry, looked up): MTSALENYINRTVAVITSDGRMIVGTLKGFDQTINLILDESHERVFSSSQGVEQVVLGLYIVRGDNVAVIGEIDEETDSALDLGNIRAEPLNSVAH

Compound in the first assay: CN1CC[C@H](c2c(O)cc(O)c3c(=O)cc(-c4ccccc4Cl)oc23)[C@H](O)C1 [alvocidib]
Briefly: log2 fold change, soluble protein after heating vs DMSO (PISA); higher = thermal stabilisation; K562 lysate, 10 uM; active = over 0.2 and 3.5 SD of the protein, either way, in both replicates (recomputed). Summed up:
(§1)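 Thermal stability, expressed as log-two fold change relative to solvent controls, is given from duplicates. Crude K562 extract in PBS pH 7.4 with 1 mM MgCl2, at 1 mg/mL protein, was treated with 10 μM compound for 30 min and heated in aliquots for 3 min across 48°C-58°C. After pooling, adjustment to 0.5% NP-40 at 4°C and centrifugation at 21,000xg for 90 min, supernatant protein was measured by TMTpro 16plex LC-MS/MS with channel sums equalised.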
With MGST1 (UniProt P10620), the log2 fold change is 0.033 (inactive).
The same measure, in the same setting: the figure for MGAT5 (UniProt Q09328) is 0.056 (inactive).
Still for that read-out and setting: with MAT2B (UniProt Q9NZL9) the figure was -0.028 (inactive).
On to MCMBP (UniProt Q9BTE3), for which the log2 fold change was 0.035 (inactive).
Take MICB, A0A140T979: the log2 fold change was 0.01 (inactive).
The same measure, in the same setting: the figure for LSS (UniProt P48449) is -0.011 (inactive).
The same measure, in the same setting: with MORF4L1 isoform 2 (UniProt Q9UBU8) the figure was -0.01 (inactive); with MAPKAPK3 (UniProt Q16644), 0.038 (inactive); with KPNA4 (UniProt O00629), -0.098 (inactive).
Consider LIG3 (UniProt P49916), for which the log2 fold change is -0.017 (inactive).
Still for that read-out and setting: with MAP4 (UniProt E7EVA0) the figure was -0.074 (inactive).
As for MLST8 (UniProt Q9BVC4), the log2 fold change was 0.009 (inactive).
Consider LSG1 (UniProt Q9H089), for which the log2 fold change is -0.079 (inactive).
For MPP1 (UniProt Q00013), the log2 fold change was -0.01 (inactive).
Turning to LRWD1 (UniProt Q9UFC0), the log2 fold change was 0.027 (inactive).
In the case of MBD2 (UniProt Q9UBB5), the log2 fold change is 0.026 (inactive).
As to MCU (UniProt Q8NE86), the log2 fold change was 0.011 (inactive).

Compound in the next assay: CN1CCc2c(c3ccccc3n2Cc2ccc(C(=O)NO)cc2)C1 [Tubastatin A]
The assay is described as above. Summed up: as §1
Take LARS2 (UniProt Q15031): the log2 fold change was -0.06 (inactive).
In the case of LYSMD3 (UniProt Q7Z3D4), the log2 fold change is 0.127 (inactive).
On the same count and under the same terms, the figure for MARK3 (UniProt P27448) is -0.119 (inactive).
The same measure, in the same setting: the figure for MAP2K2 (UniProt P36507) is -0.026 (inactive); for MAD2L1BP isoform 3 (UniProt Q15013) it is -0.135 (inactive).
On the same count and under the same terms, the figure for MOCS1 isoform 8 (UniProt Q9NZB8) is -0.008 (inactive).
Take LRRC40 (UniProt Q9H9A6): the log2 fold change is -0.089 (inactive).
As for MPZL1 (UniProt O95297), the log2 fold change is 0.048 (inactive).
Same read-out and setting: with MON2 isoform 5 (UniProt Q7Z3U7) the figure was -0.149 (inactive); with LLGL1 (UniProt Q15334), -0.105 (inactive); with MRPL10 isoform 2 (UniProt Q7Z7H8), -0.013 (inactive).
On the same count and under the same terms, the figure for LIMS1 isoform 3 (UniProt P48059) is 0.034 (inactive).
On the same count and under the same terms, the figure for MED12 isoform 2 (UniProt Q93074) is -0.161 (inactive); for METTL7A (UniProt Q9H8H3) it is 0.014 (inactive).
MED17 (UniProt Q9NVC6): the log2 fold change is -0.093 (inactive).
Still for that read-out and setting: the figure for LSM8 (UniProt O95777) is 0.018 (inactive).
Turning to MFF isoform 2 (UniProt Q9GZY8), the log2 fold change is -0.038 (inactive).
On the same count and under the same terms, with LARS (UniProt Q9P2J5) the figure was -0.153 (inactive); with MAPK9 (UniProt P45984), -0.064 (inactive); with MED13L (UniProt Q71F56), -0.069 (inactive).
In the case of MACROD1 (UniProt Q9BQ69), the log2 fold change is -0.104 (inactive).
Consider MRPL46 (UniProt Q9H2W6), for which the log2 fold change was -0.097 (inactive).
Regarding MGST1 (UniProt P10620), the log2 fold change is -0.011 (inactive).
On the same count and under the same terms, with MGAT5 (UniProt Q09328) the figure was -0.009 (inactive).
Still for that read-out and setting: with MAT2B (UniProt Q9NZL9) the figure was 0.063 (inactive).
On the same count and under the same terms, with MCMBP (UniProt Q9BTE3) the figure was -0.078 (inactive).
For the target MICB, A0A140T979, the log2 fold change is -0.005 (inactive).
As to LSS (UniProt P48449), the log2 fold change is 0.021 (inactive).
On the same count and under the same terms, with MORF4L1 isoform 2 (UniProt Q9UBU8) the figure was 0.001 (inactive); with MAPKAPK3 (UniProt Q16644), -0.125 (inactive); with KPNA4 (UniProt O00629), 0.007 (inactive).
The same measure, in the same setting: with LIG3 (UniProt P49916) the figure was -0.142 (inactive).
On the same count and under the same terms, with MAP4 (UniProt E7EVA0) the figure was 0.1 (inactive); with MLST8 (UniProt Q9BVC4), -0.072 (inactive).
In the case of LSG1 (UniProt Q9H089), the log2 fold change was -0.016 (inactive).
Consider MPP1 (UniProt Q00013), for which the log2 fold change was -0.01 (inactive).
Same read-out and setting: the figure for LRWD1 (UniProt Q9UFC0) is -0.2 (inactive); for MBD2 (UniProt Q9UBB5) it is -0.06 (inactive); for MCU (UniProt Q8NE86) it is 0.045 (inactive).
